# From the supplement of paper PMC9135407
# Several values for one entry are separate records, joined by “and”; a condition that tells them apart may be missing. Equal values may be shown once. Where a name gives a salt, the structure may show the parent alone. Hit rate of the full screen: of about 5,800 compounds, about 620 (11%) showed activity. Shown is part of a subset that was picked to be rich in actives. Unmarked numbers belong to inactive results.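 Rule for the calls: active = score above a cut-off or among the top three wells of a plate; in these data no inactive exceeds 0.85.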
# Test system: primary human hepatic stellate cells (donor 1)
# Test: scaled lipid accumulation score (0 = DMSO-like, 1 = nortriptyline-like); higher = stronger HSC inactivation (lipid re-accumulation), active = hit call of the paper
# Details: 48 h
# Method: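 Primary lipid accumulation screen in primary human hepatic stellate cell myofibroblasts (donor 1, passage 8) in 384-well plates. 100 nL of library compound was pin-transferred into 30 µL medium in duplicate, and cells were treated for 48 h. The 'Scaled' score combines distance from plate baseline, toxicity and reproducibility penalties, and is normalised to nortriptyline (positive) and DMSO (negative) controls on each plate. A hit is defined as scaled >0.85 or among the top 3 wells per plate.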
# [1] = library stock concentration: 1 mM
# [2] = library stock concentration: 10 mM
# [3] = library stock concentration: 3.33 mM
# [4] = library stock concentration: 80 uM
# [5] = library stock concentration: 400 uM
# [6] = library stock concentration: 2 mM
smiles,measurement,setting,value
CCCCCC(=O)/C=C/[C@H]1[C@H](O)CC(=O)[C@@H]1CCCCCCC(=O)O [15-keto Prostaglandin E1],scaled lipid accumulation score,[1],≤ 0
O=C(Nc1ccc([N+](=O)[O-])cc1O)Nc1ccccc1Br,scaled lipid accumulation score,[1],≤ 0
same,scaled lipid accumulation score,[2],0.317
O[C@@H](COc1cccc2ncccc12)CN1CCN(C2c3ccccc3[C@@H]3[C@H](c4ccccc42)C3(F)F)CC1 (stereo not given in full),scaled lipid accumulation score,[3],0.206
same,scaled lipid accumulation score,[2],0.837
CCC(C)N(C)C(=O)c1cc2ccccc2c(-c2ccccc2Cl)n1 (stereo not given),scaled lipid accumulation score,[2],0.007 and ≤ 0
CC(C)(F)C[C@H](N[C@@H](c1ccc(-c2ccc(S(C)(=O)=O)cc2)cc1)C(F)(F)F)C(=O)NC1(C#N)CC1 [Odanacatib (MK-0822)],scaled lipid accumulation score,[3],≤ 0
same,scaled lipid accumulation score,[2],≤ 0
"CC(C)CCOc1ccc(N)cc1 [CP 24,879 (hydrochloride)]",scaled lipid accumulation score,[1],≤ 0
CN(C)CCOc1ccc(-c2nc(-c3ccncc3)c(-c3ccc4c(c3)CCC4=NO)[nH]2)cc1,scaled lipid accumulation score,[3],1.06 (active)
CN(C)CCOc1ccc(-c2nc(-c3ccncc3)c(-c3ccc4c(c3)CC/C4=N\O)[nH]2)cc1,scaled lipid accumulation score,[4],0.074
same,scaled lipid accumulation score,[5],0.325 and 0.619
same,scaled lipid accumulation score,[6],0.7 and 0.684
same,scaled lipid accumulation score,[2],0.476 and 0.423 and 0.307
OCCn1cc(-c2ccc3c(c2)CC/C3=N\O)c(-c2ccncc2)n1,scaled lipid accumulation score,[4],0.006
same,scaled lipid accumulation score,[5],0.086
same,scaled lipid accumulation score,[6],≤ -0.009
same,scaled lipid accumulation score,[3],0.041
same,scaled lipid accumulation score,[2],≤ 0 and ≤ -0.009
"CCCCCC(O)CCC1C(O)CC(=O)C1CCCCCCC(=O)O (stereo not given) [13,14-dihydro Prostaglandin E1]",scaled lipid accumulation score,[1],≤ 0
"CCCCCC(O)CCC1C(O)CC(=O)C1CCCCCCC(=O)O [13,14-dihydro-15(R)-Prostaglandin E1]",scaled lipid accumulation score,[1],≤ 0
COc1ccc(-c2nc(-c3ccc(-c4cccc(Cl)c4)o3)[nH]c2-c2ccc(OC)cc2)cc1 [Neurodazine],scaled lipid accumulation score,[1],0.352
same,scaled lipid accumulation score,[2],0.113
CC(=O)OC1CC2CCC1(C)C2(C)C (stereo not given),scaled lipid accumulation score,[2],≤ 0
Cc1cc(C=C2C(=O)C=CC2=O)cc(C)c1O [listing 1 of 2 here],scaled lipid accumulation score,[2],0.924 (active)
Cc1cc(C=C2C(=O)C=CC2=O)cc(C)c1O [listing 2 of 2 here],scaled lipid accumulation score,[4],≤ -0.001
same,scaled lipid accumulation score,[5],≤ -0.001
same,scaled lipid accumulation score,[6],0.593
same,scaled lipid accumulation score,[3],0.464
CCCCCCCCCCCCCCCCOCC(COP(=O)(O)OCC[N+](C)(C)C)OCC (stereo not given) [2-O-ethyl PAF C-16],scaled lipid accumulation score,[1],≤ 0
